Screening data (PubChem)
Only a selection was taken, and hits are over-represented in it overall.
Dicer inh – blocks human Dicer maturation of pre-miR-21; AID 1347074; cat-ELCCA pre-miR-21 Dicer processing, chemiluminescence; hits give high values; Q9UPY3; z-score at 25 µM; 47,000 tested, 6% active; in the data active = z-score above about 3, passing the limit was not always enough;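 also: plate controls were vehicle for no effect and no enzyme for full effect; higher signal means more uncleaved substrate so more Dicer inhibition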
Target sequence (Q9UPY3 whole entry, looked up): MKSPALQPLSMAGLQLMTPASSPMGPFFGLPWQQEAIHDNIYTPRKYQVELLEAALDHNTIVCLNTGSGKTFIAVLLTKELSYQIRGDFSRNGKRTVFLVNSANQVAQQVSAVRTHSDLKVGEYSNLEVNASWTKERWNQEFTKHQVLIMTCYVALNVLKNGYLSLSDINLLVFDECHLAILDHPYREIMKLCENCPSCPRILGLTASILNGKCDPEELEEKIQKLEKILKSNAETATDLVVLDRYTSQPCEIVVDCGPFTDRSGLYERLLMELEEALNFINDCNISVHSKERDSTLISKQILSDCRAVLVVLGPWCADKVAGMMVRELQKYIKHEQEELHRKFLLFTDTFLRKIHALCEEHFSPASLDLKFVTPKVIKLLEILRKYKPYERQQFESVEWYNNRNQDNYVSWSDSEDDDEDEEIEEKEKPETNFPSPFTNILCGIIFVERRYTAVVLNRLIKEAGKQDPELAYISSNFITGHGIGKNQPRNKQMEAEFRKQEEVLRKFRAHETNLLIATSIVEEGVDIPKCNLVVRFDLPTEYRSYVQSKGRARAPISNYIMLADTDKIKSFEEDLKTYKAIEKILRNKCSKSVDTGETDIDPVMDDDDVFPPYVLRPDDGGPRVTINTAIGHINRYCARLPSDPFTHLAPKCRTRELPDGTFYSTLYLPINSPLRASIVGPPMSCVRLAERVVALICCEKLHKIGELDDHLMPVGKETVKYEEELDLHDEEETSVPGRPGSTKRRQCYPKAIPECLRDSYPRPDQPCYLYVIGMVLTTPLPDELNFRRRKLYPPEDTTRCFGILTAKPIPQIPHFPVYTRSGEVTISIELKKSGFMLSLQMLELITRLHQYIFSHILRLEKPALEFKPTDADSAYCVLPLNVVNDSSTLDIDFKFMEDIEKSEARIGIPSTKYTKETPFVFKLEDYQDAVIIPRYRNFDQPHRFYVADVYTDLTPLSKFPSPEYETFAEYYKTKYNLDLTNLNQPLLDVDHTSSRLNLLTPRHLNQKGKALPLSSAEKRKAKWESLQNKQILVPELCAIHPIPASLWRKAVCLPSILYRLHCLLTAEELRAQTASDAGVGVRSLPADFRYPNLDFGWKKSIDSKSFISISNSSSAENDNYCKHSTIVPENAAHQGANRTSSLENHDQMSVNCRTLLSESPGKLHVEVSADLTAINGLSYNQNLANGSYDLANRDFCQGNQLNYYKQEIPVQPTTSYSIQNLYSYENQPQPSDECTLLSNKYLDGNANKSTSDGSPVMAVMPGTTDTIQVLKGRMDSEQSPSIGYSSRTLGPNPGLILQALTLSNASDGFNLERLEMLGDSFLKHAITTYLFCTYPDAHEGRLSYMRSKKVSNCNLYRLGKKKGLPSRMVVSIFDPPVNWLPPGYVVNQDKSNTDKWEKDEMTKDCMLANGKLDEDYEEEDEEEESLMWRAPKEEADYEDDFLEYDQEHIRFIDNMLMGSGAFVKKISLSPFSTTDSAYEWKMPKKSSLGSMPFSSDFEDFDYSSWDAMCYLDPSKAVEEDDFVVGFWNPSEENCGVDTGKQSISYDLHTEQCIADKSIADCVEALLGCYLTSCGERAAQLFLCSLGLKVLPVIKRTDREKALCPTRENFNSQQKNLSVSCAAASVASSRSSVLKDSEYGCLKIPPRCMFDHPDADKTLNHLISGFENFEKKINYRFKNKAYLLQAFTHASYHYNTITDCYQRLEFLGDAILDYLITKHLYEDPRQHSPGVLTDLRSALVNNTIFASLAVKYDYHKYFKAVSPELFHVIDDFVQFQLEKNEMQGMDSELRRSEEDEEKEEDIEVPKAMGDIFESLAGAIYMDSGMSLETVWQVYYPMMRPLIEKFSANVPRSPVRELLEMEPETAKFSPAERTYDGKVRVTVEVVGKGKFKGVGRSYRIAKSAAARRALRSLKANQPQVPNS
Active calls of the source: *.

SMILES	Dicer inh
CCCCOc1cccc(C2c3c(oc4ccccc4c3=O)C(=O)N2c2nccs2)c1 (stereo unspecified)	0.34
COC(=O)c1cc(=O)c2cc(C(F)(F)F)ccc2[nH]1	-0.13
Cc1csc2c(=O)n(CCSc3ccc(Cl)cc3)c(=O)[nH]c12	3.1*
CC1=CS(=O)(=O)c2ccc(Cl)cc21	4.3*
CC(C)Sc1sc(C(=O)O)c(-c2ccc(Cl)cc2)c1C#N	4.1*
CNC(=S)NNC(=O)c1ccc(C(F)(F)F)cn1	1.9
Cc1ccc(C(CC(=O)c2ccco2)SCCO)cc1 (stereo unspecified)	-1.9
FC(F)(F)c1c2c(nc3cc(C4CC4)nn13)-c1ccccc1CC2	-0.88
CN(C)CCCOC(=O)c1ccc2c(c1)OCCO2	0.14
CS(=O)(=O)c1ccc2nc(NC(=O)c3cc4ccccc4o3)sc2c1	4.2*
O=[N+]([O-])c1c(Sc2ccc(Cl)cc2)ccc2nsnc12	-4.5
C=CCSc1nc2sc3c(c2c(=O)n1Cc1ccccc1)CCC(C)C3 (stereo unspecified)	-1.5
CC(=O)c1ccccc1C(=O)c1ccc(C(C)(C)C)cc1	-0.54
COC(=O)C1=C(C(=O)OC)SC(=C2C(=S)C(C)(C)N(C(C)=O)c3ccc(C)cc32)S1	1.6
CC1CN=C(N(C(=O)Nc2ccc(Cl)cc2)c2ccccc2)S1 (stereo unspecified)	-0.43
CC(C)N(C(=O)CSc1nc2ccccc2s1)c1ccccc1	-0.03
O=C(NC1CCCC1)c1cc2n(n1)C(C(F)(F)F)CC(c1ccc(Br)cc1)N2 (stereo unspecified)	4.4*
COc1ccc(C2Nc3ccccc3-c3cc(C)nn32)cc1OC (stereo unspecified)	3
COc1ccc(OC2C(=O)N(Cc3ccc4c(c3)OCO4)C2c2ccc(F)cc2)cc1 (stereo unspecified)	1.5
COc1cc(C2Nc3ccccc3NC3=C2C(=O)CC(c2cccs2)C3)cc(Br)c1O (stereo unspecified)	4.6*
CN(C(=S)NC(=O)c1ccccc1)c1ccc(OC(F)(F)F)cc1	-0.8
COc1ccc(C2Nc3ccc(C)cc3-c3cc(C)nn32)cc1OC (stereo unspecified)	2.7
CCOc1ccccc1C1C(C(=O)OC(C)C)=C(C)Nc2nnnn21 (stereo unspecified)	4.5*
Cc1ccc(S(=O)(=O)Nc2ccc(-c3cn4cccc(C)c4n3)cc2)c(C)c1	6.1*
CCCOC(=O)C1C2C=CC3(CN(C4CCCC4)C(=O)C13)O2 (stereo unspecified)	-1.2
SMILES	Dicer inh
O=C(Cn1c(=O)oc2ccccc21)Nc1nnc(SCC(=O)N2CCCCC2)s1	1.1
COC(=O)C1=C(C)NC2=C(C(=O)CCC2)C1c1cc([N+](=O)[O-])c(C)s1 (stereo unspecified)	-1.9
Cc1nnc(N2C(=O)C(O)=C(C(=O)c3ccco3)C2c2ccccc2)s1 (stereo unspecified)	1.2
C=C(C)Cc1c(COC)[nH]c(=S)[nH]c1=O	1
COc1ccc(Nc2nc(C)c3c(n2)CC(C)CC3=O)cc1 (stereo unspecified)	1.1
COc1cc2c(cc1OC)C(c1ccc(F)cc1)C1=C(CC(C)(C)CC1=O)N2 (stereo unspecified)	2
c1ccc(-c2nsc(N3CCCC3)n2)cc1	3*
Nc1cc(=O)[nH]c(SCc2ccc(Cl)cc2Cl)n1	-0.88
Cc1ccc(OCC(O)CN2C(=O)NC(C)(C)C2=O)cc1C (stereo unspecified)	0.02
Cc1ccc(CN2C(=O)C(O)(CC(=O)c3cccs3)c3cc(Cl)ccc32)cc1 (stereo unspecified)	1.4
Cc1cc(C)c2c(n1)sc1c(=O)n(/N=C/c3ccccc3)c(C)nc12	-0.57
COc1cc(C(Sc2ccccc2)Sc2ccccc2)cc(OC)c1OC	-0.32
Cc1nc2c(=O)n(-c3c(Cl)cccc3Cl)nc(C)c2s1	0.27
COc1ccccc1N=C(N)SCc1ccccc1	5.9*
Cc1ccc(C(=O)Nc2nc(-c3ccc(C)c(Cl)c3)c(C)s2)cc1	1.4
COc1ccc([N+](=O)[O-])c(OC)c1C(=O)Nc1ccccc1C(=O)NCC1CC1	0
O=C(Nc1ccccc1)c1cc2sccc2s1	0.23
CCS(=O)(=O)n1nc(-c2ccccc2)nc1N	3.3*
C/C(=N\Nc1nc2c(c(=O)n(C)c(=O)n2C)n1C)c1cccs1	1.6
COc1ccccc1OCCC(=O)O	2.7
Cc1cc2n(n1)C(c1ccc(O)cc1O)Nc1ccccc1-2 (stereo unspecified)	1.2
CN1CCN(c2ncnc3sc4c(c23)CCCC4)CC1	3.1*
CCOc1ccc(N2C(=O)CC(Sc3nc(C)c(CC)c(C)c3C#N)C2=O)cc1 (stereo unspecified)	3.4*
ClC1(Cl)CC1CSC1=NCCN1 (stereo unspecified)	-1.5
COc1cc(/C=C/c2cc(C(F)(F)F)[nH]c(=O)n2)ccc1O	-0.13
SMILES	Dicer inh
CSc1sc(C(=O)NNC(=O)c2ccc(Cl)cc2)c2c1C1(CCC2)SCCS1	0.18
C[C@@H](c1ccccc1)N1C(=O)CC[C@H]2CC(=O)CC[C@@H]21	-0.22
CCOC(=O)N/N=C(\C)c1ccc(OC)cc1	3
Cc1ccc(-c2nc(-c3cccnc3)no2)cc1C	2
Cc1cccc(C)c1-n1nnnc1SCc1cc(F)cc(F)c1	-0.09
Clc1cc(Cl)c(Nc2nc3c(s2)Cc2ccccc2-3)cc1Cl	-0.73
O=C1CC(C(=O)Nc2ccc(Br)cc2)n2c(nc3ccccc32)N1 (stereo unspecified)	5.1*
Cc1nc(-c2nc(-c3c(C(=O)N/N=C/c4cccs4)noc3C)cs2)cs1	0.34
Cc1cc2nc(-c3cccc(N)c3)oc2cc1C	0.66
Cc1onc(-c2c(Cl)cccc2Cl)c1NC(=O)NN(C)C(=S)SCc1c(F)cccc1Cl	0.26
CC1(c2csc(Nc3ccccc3Cl)n2)CCC(=O)O1 (stereo unspecified)	1.6
CN(C)CCCN1C(=O)C(O)=C(C(=O)c2cccs2)C1c1ccncc1 (stereo unspecified)	1.2
O=S(=O)(c1ccc2c(c1)Cc1cc(S(=O)(=O)N3CCCCC3)ccc1-2)N1CCCCC1	-0.07
O=c1c2c(F)cccc2nc2sc3ccc(Cl)cc3n12	-0.79
O=C(O)CC(O)c1nc2ccccc2[nH]1 (stereo unspecified)	1.7
Cc1cc(C(=O)O)c(C)n1-c1cc(C(F)(F)F)cc(C(F)(F)F)c1	0.05
COc1ccc(OC)c(C(=O)CC2(O)C(=O)N(C(C)C)c3ccccc32)c1 (stereo unspecified)	0.57
O=C(c1cccs1)C(O)c1cccs1 (stereo unspecified)	-0.15
O=C1CC(c2cccc(Br)c2)c2c(n[nH]c2-c2ccccc2)N1 (stereo unspecified)	0.13
COc1cccc(C(=O)Nc2ccc(Cl)cc2OC(F)(F)F)c1	-0.74
Cc1cc(NC(=O)c2ccco2)cc(-c2nc3ncccc3o2)c1O	-1.1
CSc1ccc(C2C3=C(CCCC3=O)Nc3[nH]n(-c4ccccc4)c(=O)c32)cc1 (stereo unspecified)	-0.89
Oc1ccc(Cl)cc1C1=Nc2ccccc2N=C(c2ccco2)C1	3*
O=S(=O)(c1ccccc1)n1nc(-c2ccccc2)nc1NCc1ccc(Cl)cc1	-1.7
O=C1c2ccccc2S(=O)(=O)N1CCCCCN1C(=O)c2ccccc2S1(=O)=O	0.09
CCCCc1nc(S(=O)(=O)c2ccc(C)cc2)c(N(C)C)o1	-2
CCCSc1ccc2nc(NC(C)=O)[nH]c2c1	-2.8
